Records with an inconclusive call do not appear. Values without a mark were called inactive. Activity calls are given as the source filed them. The call rests on the fitted dose curve; in most records, active means well fitted curve in the direction sought with a large enough effect; inconclusive means small, poorly fitted or top-dose-only effect, or another doubt; inactive means no such curve, though single readings can be large; an effect the other way counts as inactive or inconclusive.

For the first assay, the system named is Zika virus NS2B-NS3 protease (unlinked). Briefly: Optimization of GU AMC qHTS for Zika virus inhibitors: Unlinked NS2B-NS3 protease assay (AID 1347151).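 Further: 0% = no-inhibitor control and -100% = no-enzyme control; nearly all actives have a fitted effect of over 80% in size.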 The note with it: recombinant ZIKV NS2B-NS3 protease, fluorogenic AMC substrate; series mostly up to 52.5 µM; activity change, negative = inhibition: at the top concentration. Put shortly:
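Fluorescence read-out (340 nm ex / 450 nm em) of AMC peptide cleavage, taken immediately and after 15 min at room temperature (~20% conversion). Enzyme was the unlinked NS2B–NS3 complex at 25 nM in Tris pH 8.0 buffer.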
In the case of `C[N+]1(C)CCC(OC(=O)C(c2ccccc2)c2ccccc2)CC1`, the “activity change, negative = inhibition” value is 9.59%.

For the compound `Fc1ccc2[nH]c(CN3CCN(c4ccccn4)CC3)cc2c1`, the “activity change, negative = inhibition” value is -8.95%.

As to `CNc1ncnc2c1ncn2[C@@H]1O[C@H](CO)[C@@H](O)[C@H]1O`, the “activity change, negative = inhibition” value is 0.748%.

For the compound `CSc1ccccc1N1CCN(CCCCCC(=O)NC2CCCc3ccccc32)CC1` (stereo not drawn), the “activity change, negative = inhibition” value was -8.17%.

On to `OC[C@H]1O[C@@H](n2cnc3c(NC4CCCC4)ncnc32)[C@H](O)[C@@H]1O`, for which the “activity change, negative = inhibition” value is 1.12%.

Take `Nc1nc(SCc2ccc([N+](=O)[O-])cc2)c2ncn([C@@H]3O[C@H](CO)[C@@H](O)[C@H]3O)c2n1`: the “activity change, negative = inhibition” value is 4.61%.

Take `Nc1ncnc2c1ncn2[C@@H]1O[C@H](COP(=O)(O)CP(=O)(O)OP(=O)(O)O)[C@@H](O)[C@H]1O`: the “activity change, negative = inhibition” value was 0.754%.

With `O=c1[nH]c2cc([N+](=O)[O-])c([N+](=O)[O-])cc2[nH]c1=O`, the “activity change, negative = inhibition” value is -3.53%.

As for `CSc1nc(N)c2ncn([C@@H]3O[C@H](COP(=O)(O)OP(=O)(O)OP(=O)(O)O)[C@@H](O)[C@H]3O)c2n1`, the “activity change, negative = inhibition” value is -10.4%.

Turning to `CC(N)C(=O)OC(C)(C)Cc1ccc(Cl)cc1` (stereo not drawn), the “activity change, negative = inhibition” value is 12.3%.

Take `Clc1ccc(N2CCN(Cc3c[nH]c4ncccc34)CC2)cc1`: the “activity change, negative = inhibition” value was -12.9%.

Regarding `CCC1C(=O)OCC1Cc1cncn1C` (stereo not drawn), the Potency result is “inactive”.

Take `O=[N+]([O-])c1ccc(CNc2nc(NCc3cccc(C(F)(F)F)c3)nc3nc[nH]c23)cc1`: the “activity change, negative = inhibition” value is -4.58%.

Another assay deals with Zika virus NS2B-NS3 protease. The experiment in a line: Primary screen GU AMC qHTS for Zika virus inhibitors (AID 1347154). Further: nearly all actives have a fitted effect of over 70% in size. Further: potency means the concentration at half of the fitted maximal effect.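 On activity change, negative = inhibition: 0% = no-inhibitor control and -100% = no-enzyme control.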 The conditions noted are these: Zika NS2B-NS3 unlinked protease, AMC fluorogenic substrate; series mostly up to 54.1 µM; activity change, negative = inhibition: at the top concentration. Put shortly:
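Fluorogenic AMC-substrate cleavage by noncovalent NS2B-NS3 protease complex (25 nM, pH 8.0 Tris buffer with Tween 20) followed for 15 minutes at room temperature (~20% conversion). Percent inhibition from ex340/em450 signal change, fitted by 4-parameter Hill equation.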
Background: qHTS replaces the single test concentration by a dilution series.
Consider `C[N+]1(C)CCC(OC(=O)C(c2ccccc2)c2ccccc2)CC1`, for which the Potency entry was “inactive”.

Regarding `c1ccc2sc(SSc3nc4ccccc4s3)nc2c1`, the “activity change, negative = inhibition” value is -1.43% [at 25.8 µM].

As to `COc1cc(/C=C/C(=O)CC(=O)/C=C/c2ccc(O)c(OC)c2)ccc1O`, the “activity change, negative = inhibition” value is 11%.

As for `CN1CCc2ccccc2Cc2[nH]c3ccccc3c2CC1`, the “activity change, negative = inhibition” value was 24.7%.

With `O=C(O)c1ccccc1Nc1cccc(C(F)(F)F)c1`, the “activity change, negative = inhibition” value was -2.28%.

Turning to `O=C(/C=C/c1ccccc1)NCCO`, the “activity change, negative = inhibition” value was -9.4%.

`O=C(OCc1ccccc1)c1ccccc1`: the “activity change, negative = inhibition” value was -1.37%.

As to `Nc1ncnc2c1ncn2[C@@H]1O[C@H](COP(=O)(O)OP(=O)(O)OP(=O)(O)OP(=O)(O)OC[C@@H]2O[C@H](n3cnc4c(N)ncnc43)[C@@H](O)[C@H]2O)[C@@H](O)[C@H]1O`, the “activity change, negative = inhibition” value was -6.73%.

`CNc1ncnc2c1ncn2[C@@H]1O[C@H](CO)[C@@H](O)[C@H]1O`: the “activity change, negative = inhibition” value is -2.73%.

On to `C=CCCCCCCCCC(=O)O`, for which the “activity change, negative = inhibition” value is -0.57%.

Consider `CCCCCC(O)c1cccc(OCc2ccc3ccccc3n2)c1` (stereo not drawn), for which the activity change, negative = inhibition was 14.2% [at 6.83 µM].

For `CC1(C)C[C@@H]1C(=O)N/C(=C\CCCCSC[C@H](N)C(=O)O)C(=O)O`, the “activity change, negative = inhibition” value was 9.2%.

`CSc1ccccc1N1CCN(CCCCCC(=O)NC2CCCc3ccccc32)CC1` (stereo not drawn): the “activity change, negative = inhibition” value is -1.96%.

Consider `OC[C@H]1O[C@@H](n2cnc3c(NC4CCCC4)ncnc32)[C@H](O)[C@@H]1O`, for which the “activity change, negative = inhibition” value was -6.84%.

`Nc1nc(SCc2ccc([N+](=O)[O-])cc2)c2ncn([C@@H]3O[C@H](CO)[C@@H](O)[C@H]3O)c2n1`: the “activity change, negative = inhibition” value is 2.35%.

Consider `COc1ccnc2c1CCCCC2S(=O)c1nc2ccccc2[nH]1` (stereo not drawn), for which the Potency is 35.5 µM (active).

`Nc1ncnc2c1ncn2[C@@H]1O[C@H](COP(=O)(O)CP(=O)(O)OP(=O)(O)O)[C@@H](O)[C@H]1O`: the “activity change, negative = inhibition” value is 3.08%.

Consider `CCCCCCCCCCCCCCCCCC(=O)O`, for which the “activity change, negative = inhibition” value is -3.93%.

In the case of `CNC(=O)c1c(I)c(NC(=O)CCCCC(=O)Nc2c(I)c(C(=O)O)c(I)c(C(=O)NC)c2I)c(I)c(C(=O)O)c1I`, the “activity change, negative = inhibition” value is -2.04%.

For `COc1cc(NC(C)CCCN)c2ncccc2c1` (stereo not drawn), the “activity change, negative = inhibition” value was -3.81%.

As to `Clc1ccccc1-c1nc(-c2ccncc2)no1`, the “activity change, negative = inhibition” value was -2.17%.

For the compound `Nc1c(CC(=O)O)cccc1C(=O)c1ccc(Br)cc1`, the “activity change, negative = inhibition” value was -5.02%.

For `Cc1ccc(C(=O)c2ccc(CC(=O)O)n2C)cc1`, the “activity change, negative = inhibition” value was -2.61%.

For the compound `O=c1[nH]c2cc([N+](=O)[O-])c([N+](=O)[O-])cc2[nH]c1=O`, the Potency entry is “inactive”.

With `CSc1nc(N)c2ncn([C@@H]3O[C@H](COP(=O)(O)OP(=O)(O)OP(=O)(O)O)[C@@H](O)[C@H]3O)c2n1`, the “activity change, negative = inhibition” value is -15.3%.

In the case of `CC(N)C(=O)OC(C)(C)Cc1ccc(Cl)cc1` (stereo not drawn), the “activity change, negative = inhibition” value was -3.62%.

With `O=C(CS)Nc1ccccc1`, the “activity change, negative = inhibition” value is -5.63%.

`Cc1cc(NC(=O)Nc2ccc3c(ccn3C)c2)sn1`: the “activity change, negative = inhibition” value is 16.3%.

Take `Cc1nc2ccccc2n1Cc1ccc(Cl)cc1`: the “activity change, negative = inhibition” value is -6.25%.

Regarding `CN(C)CCn1nnnc1SCC1=C(C(=O)O)N2C(=O)[C@@H](NC(=O)Cc3csc(N)n3)[C@H]2SC1`, the “activity change, negative = inhibition” value is 4.57%.

Turning to `Clc1ccc(N2CCN(Cc3c[nH]c4ncccc34)CC2)cc1`, the “activity change, negative = inhibition” value was -14.4%.

Take `COC(=O)C1=C(C)NC(C)=C(C(=O)OCC(C)=O)C1c1ccccc1[N+](=O)[O-]` (stereo not drawn): the “activity change, negative = inhibition” value is -2.21%.

Turning to `CCC1C(=O)OCC1Cc1cncn1C` (stereo not drawn), the Potency result was “inactive”.

On to `CC(C(=O)O)c1ccc(C(=O)c2ccccc2)s1` (stereo not drawn), for which the “activity change, negative = inhibition” value is -5.98%.

`CCCCCCCCCCCCCCCC(=O)OC(C)C`: the “activity change, negative = inhibition” value is 1.2%.
